Compound activity: PubChem, several laboratories
Hits are enriched below; roughly 2.6% of the tested compounds scored in any of these assays.
Gli-Sufu antag: blocks Gli-Sufu signaling in a luciferase reporter; Sufu-KO-LIGHT fibroblasts, Gli luciferase reporter luminescence; inhibition, % at 5 µM; 340,000 tested, 0.74% active;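 active = inhibition above about 55%, limit read from the data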;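 also: 0% = DMSO-treated cells and 100% = wells with medium but no cells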
COUP-TFII inh: blocks human COUP-TFII nuclear receptor. P24468. HEK293T NGFI-A luciferase reporter, luminescence. inhibition, % at 8.6 µM. 370,000 tested, 0.7% active. AID 686940;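 active = inhibition above a per-plate cutoff, mean inhibition of test wells between control levels plus 3 SD, cut at about 38% in these data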;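 also: cells cotransfected with COUP-TFII expression vector driving the NGFI-A reporter; 0% = median of COUP-TF2 test wells and 100% = reporter-only cells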
Target sequence (P24468 whole entry, looked up): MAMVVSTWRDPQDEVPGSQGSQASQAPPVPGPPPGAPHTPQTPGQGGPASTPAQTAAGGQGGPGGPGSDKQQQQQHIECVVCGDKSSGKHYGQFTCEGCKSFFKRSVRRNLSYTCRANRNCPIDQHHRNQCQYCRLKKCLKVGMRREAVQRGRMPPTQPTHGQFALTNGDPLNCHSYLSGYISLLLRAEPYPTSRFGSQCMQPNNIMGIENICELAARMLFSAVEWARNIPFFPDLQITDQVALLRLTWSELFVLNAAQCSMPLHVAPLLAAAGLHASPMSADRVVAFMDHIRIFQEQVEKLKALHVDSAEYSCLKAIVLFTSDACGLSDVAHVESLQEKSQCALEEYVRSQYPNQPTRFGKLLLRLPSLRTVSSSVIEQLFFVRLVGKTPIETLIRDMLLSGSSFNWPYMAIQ
H9c2 protect: myocardial damage modulation in H9c2 cells; 360,000 tested, 0.63% active; AID 588492; protection from H2O2 cell death, % at 20 µM; H9c2 cardiomyocytes, H2O2 injury protection, ATPLite, 2 h;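 active = compounds giving at least 50% protection of heart cells from peroxide-induced death in the single-dose screen, raw or plate-pattern-corrected value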;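 also: 0% = DMSO wells with peroxide and 100% = DMSO wells without peroxide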
Jurkat NFkB inh: lowers PMA/ionomycin-induced NF-kB signal in Jurkat cells | PMA/ionomycin-induced NF-kB luciferase reporter, luminescence | inhibition, % at 4 µM | 330,000 tested, 0.53% active; in the data active = inhibition above about 50%
697 NFkB inh: lowers PMA/ionomycin-induced NF-kB signal in 697 B cells; 697 B-cell NF-kB luciferase reporter, 16 h; inhibition, % at 4 µM; 330,000 tested, 0.33% active; AID 435022; in the data active = inhibition above about 35%
H9c2 TAG inh: inhibitors of triacylglycerol accumulation. H9c2 cells, Nile Red lipid (TAG) fluorescence; cells loaded with 200 µM oleic acid. inhibition, % at 12.5 µM. 230,000 tested, 0.66% active;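 active = pattern-corrected inhibition of lipid staining of at least 50% with the nuclear-stain viability signal not falling by more than 50%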;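 also: 0% = DMSO wells and 100% = triacsin C control wells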
TAG conf: confirmation of triacylglycerol accumulation inhibitors. 990 tested, 71% active. inhibition, % at 12.5 µM. shares compounds with H9c2 TAG inh. AID 651629. H9c2 lipid accumulation, Nile Red fluorescence; cells loaded with 200 µM oleic acid;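 active = mean inhibition across replicates of 40% or more; inactive = mean inhibition below 40%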;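 also: plate controls were DMSO only wells for no effect and Triacsin C treated wells for full effect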
Numbers without * were called inactive; · = no result shown.

SMILES | Gli-Sufu antag | COUP-TFII inh | H9c2 protect | Jurkat NFkB inh | 697 NFkB inh | H9c2 TAG inh | TAG conf
Fc1cccc(Nc2nc(-c3ccncc3)nc3ccccc23)c1 | 20 | 5 | -4 | -25 | 13 | 69* | 63*
COCCN(Cc1ccccc1)C(=O)C1CCN(C(=O)Nc2ccccc2)CC1 | -3 | -5 | 0 | -20 | -14 | 54* | 45*
COc1ccc(NC(=O)C2(C)Cc3c(-c4cccc(C(N)=O)c4)ccnc3O2)cn1 (stereo not drawn) | · | -2 | 15 | · | · | 50* | 55*
CCOC(=O)N(C)[C@H]1C[C@H]2c3[nH]c4c(-c5cccc(C)c5)cccc4c3CCN2C[C@H]1[C@H](C)O | · | 2 | · | · | · | · | ·
COc1ccccc1NC(=O)c1ccccc1S(=O)(=O)c1ccc([N+](=O)[O-])cc1 | 6 | -5 | 3 | 4 | 4 | 54* | -11
C=CCN1C(C(=O)OC)CN(Cc2cn(Cc3ccc(F)cc3)nn2)CCS1(=O)=O (stereo not drawn) | · | -22 | · | · | · | · | ·
Cc1ccc(N2C(=O)C3CC(c4ccccc4)=C4C5C=CC(C6C(=O)N(c7ccc(C)cc7C)C(=O)C56)C4C3C2=O)c(C)c1 (stereo not drawn) | 3 | · | -5 | -3 | -5 | 51* | 53*
O=[N+]([O-])c1ccc(Nc2nc(N3CCOCC3)nc(N3CCOCC3)n2)cc1 | 4 | 18 | 3 | -7 | 11 | 53* | 61*
Nc1nc2n(n1)C(c1cccs1)CC(c1ccc(F)cc1)N2 (stereo not drawn) | 3 | 5 | 4 | 10 | -6 | -79 | ·
CCOc1ccc(OCC)c(NC(=O)CN(c2ccc(C)cc2)S(=O)(=O)c2c(C)noc2C)c1 | 8 | 2 | -9 | 9 | 8 | 53* | 46*
CCSc1nnnn1-c1ccccc1 | 31 | 13 | 0 | 12 | 13 | · | ·
O=[N+]([O-])c1ccc(Nc2nc(N/N=C\c3ccc4c(c3)OCO4)nc(N3CCCCC3)n2)cc1 | 7 | -26 | 41 | 23 | 27 | 66* | 37
COc1ccc(CNC(=O)C[C@H]2C[C@H](C(=O)N3CCCCC3)[C@@]3(CCc4ccccc4)c4[nH]c5ccc(Cl)cc5c4CCN3C2=O)cc1OC | -4 | 8 | -8 | · | -11 | 53* | 84*
COc1ccc(C(=O)CSc2nnc(-c3cccs3)o2)cc1OC | · | 2 | · | · | · | · | ·
COc1ccc(NC(=O)NCCCN2CCN(c3ccc(F)cc3)CC2)cc1OC | · | 4 | · | · | · | · | ·
c1ccc(Nc2nc3ccccc3n3nnnc23)cc1 | -47 | -9 | 28 | -55 | -66 | 23 | ·
Cc1nn(-c2ccccc2)c2c1CC(=O)Nc1ccccc1-2 | 40 | -70 | -1 | · | · | 74* | 87*
Cc1cc(/C=N/n2cnnc2)c(C)n1-c1ccccc1 | -1 | -15 | 11 | -10 | -8 | -1 | ·
COC(=O)[C@]12C[C@H](CC(=O)N3CCCC3)C(=O)N(Cc3ccco3)C1=C[C@H](C(C)(C)C)O[C@@H]2C | · | -2 | · | · | · | · | ·
COc1ccc(-c2cc(-c3ccc(C)cc3)n[nH]2)c(O)c1 | -7 | -49 | -6 | -84 | -184 | · | ·
CC(C)CN1C(=O)[C@]2(CC(=O)N(C)C2c2ccccc2)c2cc(-n3cc(CO)nn3)ccc21 (stereo partly drawn) | · | 14 | · | · | · | · | ·
O=[N+]([O-])c1ccc(N2CCN(CCOc3nonc3-c3ccccc3)CC2)c(Cl)c1 | 9 | 21 | -14 | -9 | 5 | · | ·
CCOC(=O)Nc1ccc2c(c1)C(=NNC(=S)NC)c1ccccc1-2 | · | -9 | 45 | · | · | 58* | 70*
COc1cccc(CNC(=O)C2CCC(CNS(=O)(=O)c3cccc4cccnc34)CC2)c1OC (stereo not drawn) | · | -14 | · | · | · | · | ·
CCc1nc2ccc(C(=O)NCc3ccc4c(c3)OCO4)cn2c1N(CCC(C)C)CCN(C)C | · | 5 | 1 | · | · | 73* | 30
SMILES | Gli-Sufu antag | COUP-TFII inh | H9c2 protect | Jurkat NFkB inh | 697 NFkB inh | H9c2 TAG inh | TAG conf
CN1CCN(c2ccc(Cl)cc2NC(=O)c2ccc(S(=O)(=O)N(C)C)cc2)CC1 | 5 | 8 | 12 | 4 | 6 | 52* | 22
COc1cc(C=NN2CCN(C(c3ccccc3)c3ccccc3)CC2)cc(OC)c1OC(C)=O | · | 12 | · | · | · | · | ·
O=C(c1cc(-c2cccc(O)c2)on1)N1CCCC1 | -7 | -51 | -10 | -114 | -85 | · | ·
Cc1ccc(C)c(OCC(O)CN2CCN(CCN3C(=O)c4cccc5cccc(c45)C3=O)CC2)c1 (stereo not drawn) | 19 | 11 | 3 | 20 | -1 | · | ·
Cc1ccc(F)c(Oc2cc(NN3CCCCC3)c([N+](=O)[O-])cc2[N+](=O)[O-])c1 | 11 | 7 | -14 | 6 | 15 | 50* | 7
COCCN1C(=O)c2ccccc2C(C(=O)Nc2ccc3c(c2)OCCO3)C1c1ccc(F)cc1 (stereo not drawn) | -1 | 12 | 5 | 5 | -21 | 57* | 28
CCCCCN1CCCCC(NC(=O)c2ccc3ccccc3c2)C1=O (stereo not drawn) | · | -6 | · | · | · | · | ·
CC(=O)C1=C(C)N(Cc2ccc(F)cc2)C(=S)NC1c1ccc(Cl)cc1 (stereo not drawn) | · | -2 | · | · | · | · | ·
CNC(=O)/C(C#N)=C1\SC(Cc2ccc(F)cc2)C(=O)N1c1ccccc1C (stereo not drawn) | -2 | -18 | -1 | -24 | -41 | -6 | ·
O=C(CCC(=O)N1CCOc2ccc(Cl)cc21)NCCCN1CCC(Cc2ccccc2)CC1 | -11 | 8 | -11 | 12 | 2 | 90* | 62*
c1ccc(CN2CCN(c3nc4ccccc4n4cnnc34)CC2)cc1 | 8 | -4 | 5 | 1 | -16 | 17 | ·
O=C(NCCC1=CCCCC1)C1CCN(C(=O)Nc2ccccc2)CC1 | 6 | -4 | 2 | 2 | 2 | 51* | 33
Cc1ccc(Cn2cc(CN3[C@@H](Cc4ccccc4)COc4cc(Br)ccc4S3(=O)=O)nn2)cc1 | · | 0 | · | · | · | · | ·
O=C1C=C(c2cccc3c2Oc2ccccc2S3)C[C@@H](c2ccc3c(c2)OCO3)C1 | · | -7 | · | · | · | · | ·
C[C@@]12C(=O)Nc3ccc(Br)cc3C(=O)N1[C@H]1c3cc(Cl)ccc3OC[C@@H]1[C@@H]2c1ccccc1 | 5 | · | 6 | 29 | 23 | 52* | 64*
C[C@]12c3[nH]c4ccccc4c3CCN1C(=O)C(CC(=O)NCC13CC4CC(CC(C4)C1)C3)C[C@@H]2C(=O)N1CCCCC1 (stereo partly drawn) | -4 | -1 | -13 | 10 | -5 | 83* | 61*
Cc1ccc(-c2cc(C(=O)NN=Cc3cccc4ccccc34)[nH]n2)cc1C | · | -13 | · | · | · | · | ·
Cc1ccsc1/C=N/n1c(-c2ccccc2)n[nH]c1=S | 2 | 9 | -2 | -6 | 7 | · | ·
COc1ccc(-c2csc(NC(=S)NC(=O)/C=C/c3ccco3)n2)cc1Br | 13 | -9 | 6 | 38 | -56 | 79* | 87*
CCn1c(SCC(=O)N2c3ccccc3CCc3ccccc32)nc2c1c(=O)n(C)c(=O)n2C | 16 | -4 | 32 | 6 | 28 | · | ·
